CtBP-E1A blk: qHTS Assay for Inhibitors of the CtBP/E1A Interaction; AlphaScreen GST-E1A/His-CtBP binding, 1536-well; hits give low values; activity change, % (no concentration beside the values); CtBP / adenovirus E1A interaction (AlphaScreen); 340,000 compounds, 0.49% hits; in the data active = activity change below about -65%; inconclusive = mostly about -30% to -63%; also: % is scaled to controls: 0 for no effect and ±100 for the full control effect
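AlphaScreen with 125 nM GST-E1A and 125 nM His-CtBP (5X stocks) in Tris pH 8.0, 300 mM NaCl, BSA, Tween 20, TCEP. Compounds preincubated 2 h at 37 deg C, then glutathione donor/nickel acceptor beads added for 1 h at 37 deg C in dark.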
Six1-Eya2 blk: qHTS Assay for Inhibitors of the Six1/Eya2 Interaction; Homeobox protein SIX1 (Homo sapiens) + Protein phosphatase EYA2 (Homo sapiens), …; AlphaScreen GST-Six1/His-Eya2 binding, biochemical; hits give low values; activity change, % (concentration not given with the values); 360,000 compounds, 0.56% hits; in the data active = activity change below about -65%; inconclusive = mostly about -30% to -63%; also: % is scaled to controls: 0 for no effect and ±100 for the full control effect
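GST-Six1 + His-Eya2 (5X stock: 250/500 nM); Tris pH 8.0, 300 mM NaCl, 0.05% BSA, 0.02% Tween 20; GSH donor/Ni acceptor beads; 1 h 37 °C dark; AlphaScreen readout.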
VP16 counter: VP16 counterscreen qHTS for inhibitors of ROR gamma transcriptional activity. AID 2546, 2010. Drosophila S2 Gal4-VP16 UAS-luciferase, luminescence, 20 h. Potency, µM (highest dose often 53.6 µM), for the others: at the top dose activity, negative = inhibition, usual class: inhibitors. 310,000 compounds, 3.5% hits;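 also: Gal4-VP16 expression switched on by copper sulfate through the metallothionein promoter; potency is read from the fitted curve at half-maximal effect; % is scaled to controls: 0 for no effect and ±100 for the full control effect; nearly all actives have a fitted effect of over 50% in size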
MBNL1 CUG block: qHTS Assay for Inhibitors of MBNL1-poly(CUG) RNA binding; Muscleblind-like protein 1 (Homo sapiens), Q9NR56; TR-FRET MBNL1-His/biotin-(CUG)12 binding, 665/545 ratio; 280,000 compounds, 0.036% hits; Potency, µM (top dose mostly 57.5 µM), inactives show at the top dose activity change, negative = inhibition, actives largely listed as inhibitors; active = well fitted inhibition curve with a large enough effect in the signal ratio, with a control signal flat, not every such curve was filed as active; inconclusive = small, poorly fitted or top-dose-only effect, or effect the other way, or a change in a side signal; inactive = no such curve, though single readings can be large or run the other way; the % refers to the signal ratio; also: potency is read from the fitted curve at half-maximal effect; % is scaled to controls: 0 for no effect and ±100 for the full control effect
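His-tagged MBNL1 binding to biotinylated (CUG)12 RNA was measured by TR-FRET using terbium anti-His antibody (0.055 ng/ul final) and streptavidin-XL665 (5 nM final). Compounds were titrated 92 nM to 58 uM; 60 min at room temperature.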
CBFb-RUNX1 inh: qHTS Assay for Compounds Blocking the Interaction Between CBF-beta and RUNX1 for the Treatment of Acute Myeloid Leukemia. Potency, µM (top dose mostly 59.8 µM), for inactives: at the highest dose activity, negative = inhibition, most hits filed as inhibitors. Runt-related transcription factor 1 (Homo sapiens) + Core-binding factor subunit beta …. 230,000 tested, under 10 active. AlphaScreen CBFb-His/RUNX1-biotin binding, biochemical; also: % of control where 0% means no effect
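Bead-based AlphaScreen assay; binding partners His-tagged CBF-beta and biotinylated RUNX1 at 30 nM each. Compound exposure 15 min after a 20-min protein preincubation; bead step 90 min; all steps at room temperature.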
RORgamma inh: qHTS for inhibitors of ROR gamma transcriptional activity; Nuclear receptor ROR-gamma (Mus musculus), P51450; Drosophila S2 Gal4-RORgamma UAS-luciferase reporter, 20 h; Potency, µM (doses to about 53.6 µM), inactives show at the top dose activity change, negative = inhibition, hits mostly inhibitors; 310,000 compounds, 5.4% hits; AID 2551, 2010; also: potency is read from the fitted curve at half-maximal effect; % is scaled to controls: 0 for no effect and ±100 for the full control effect; nearly all actives have a fitted effect of over 60% in size
Target sequence (P51450 whole entry, looked up, the tested form may be a part): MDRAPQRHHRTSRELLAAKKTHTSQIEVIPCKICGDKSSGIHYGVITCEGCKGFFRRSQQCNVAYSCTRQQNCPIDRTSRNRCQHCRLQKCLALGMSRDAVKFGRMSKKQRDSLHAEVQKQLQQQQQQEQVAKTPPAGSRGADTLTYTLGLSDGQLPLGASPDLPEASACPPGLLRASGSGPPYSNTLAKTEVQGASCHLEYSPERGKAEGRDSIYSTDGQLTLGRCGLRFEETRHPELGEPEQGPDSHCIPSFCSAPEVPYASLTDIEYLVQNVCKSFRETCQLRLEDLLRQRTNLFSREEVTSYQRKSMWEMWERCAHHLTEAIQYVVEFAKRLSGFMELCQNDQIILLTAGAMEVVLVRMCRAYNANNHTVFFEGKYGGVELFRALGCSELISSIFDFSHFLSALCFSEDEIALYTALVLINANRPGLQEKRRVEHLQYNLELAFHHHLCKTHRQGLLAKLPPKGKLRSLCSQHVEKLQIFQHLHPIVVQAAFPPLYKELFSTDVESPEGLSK
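Read-out: Photinus luciferase luminescence; inhibitors lower reporter signal. Insect Schneider cells with Gal4-ROR gamma fusion under metallothionein promoter, UAS reporter; 700 uM final copper sulfate induction, 20 hr, ambient temperature.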
* = called active by the depositor; ! = not confirmed by another sample; [ ] = dose if it differs, or a comment. Sampled rows, rich in hits. Any-hit rate of the full collection: about 5.5%. Unless noted, calls follow the shape of the dose curve; as a rule, active = well fitted curve in the direction sought with a large enough effect; inconclusive = small, poorly fitted or top-dose-only effect, or another doubt; inactive = no such curve, though single readings can be large; an effect the other way counts as inactive or inconclusive.

For COc1ccc(CN2C(=O)NC(=O)/C(=C/c3ccc(OC)c(OC)c3OC)C2=O)cc1 the results were CtBP-E1A blk -5, Six1-Eya2 blk 7, VP16 counter 1.3µM*, MBNL1 CUG block -6%, CBFb-RUNX1 inh -1% and RORgamma inh -41%.
CC/C(=N\NC(=O)c1ccccc1O)c1c(O)n(C2CCCCC2)c(=O)[nH]c1=O was read as CtBP-E1A blk -10, Six1-Eya2 blk -2, VP16 counter 8.9µM*, MBNL1 CUG block 3% and RORgamma inh 2.5µM*.
Screening COc1ccc2[nH]c(C)c(CCNCc3cc(OC)c4c(c3)OCO4)c2c1 returned CtBP-E1A blk -29 and Six1-Eya2 blk -27.
For CCCCn1cc[n+](C)c1 the results were VP16 counter -7%, CBFb-RUNX1 inh 17% and RORgamma inh inconclusive.
Screening CCCC(=O)Cl returned VP16 counter 4%, CBFb-RUNX1 inh 4%[21.7 µM] and RORgamma inh -10%.
Screening CC(C)(C)c1cc(O)ccc1O returned VP16 counter 3.2µM*, CBFb-RUNX1 inh 1%[21.7 µM] and RORgamma inh 3.5µM*!.
`O=C(Cn1cnc2ccccc2c1=O)NCC(=O)N1CCC2(CC1)OCCO2` gave CtBP-E1A blk 6, Six1-Eya2 blk 0, VP16 counter 7%, MBNL1 CUG block -8%, CBFb-RUNX1 inh 3% and RORgamma inh -23%.
CC1=CC(=O)c2c(O)cccc2C1=O was read as VP16 counter 13µM*, CBFb-RUNX1 inh -4%[21.7 µM] and RORgamma inh 14µM*.
For COc1ccc2[nH]c(C)c(CCNCc3cc(OC)c(OC)c(OC)c3)c2c1 the results were CtBP-E1A blk 4, Six1-Eya2 blk -9, VP16 counter 18µM*, CBFb-RUNX1 inh -23% and RORgamma inh inconclusive.
`CCN(CC)c1ncnc2c1ncn2[C@@H]1O[C@@H](COP(=O)(O)OP(=O)(O)C(Br)(Br)P(=O)(O)O)[C@H](O)[C@H]1O` gave VP16 counter -4%, CBFb-RUNX1 inh -12%[21.7 µM] and RORgamma inh -10%.
`Cc1cccc(CN2CCCC(C(=O)c3ccc(C(F)(F)F)cc3)C2)n1` (stereo not given) gave CtBP-E1A blk 2, Six1-Eya2 blk 5, VP16 counter 7.9µM*, MBNL1 CUG block -10%, CBFb-RUNX1 inh 6% and RORgamma inh 2.8µM*.
CN(C)C(=O)Oc1ccc(OCc2nc3ccccc3[nH]2)cc1 was read as CtBP-E1A blk 9, Six1-Eya2 blk 3, VP16 counter 11µM*, MBNL1 CUG block 3%, CBFb-RUNX1 inh 7% and RORgamma inh inconclusive.
`O=C(c1ccc(Cl)cc1)C1CCCN(Cc2ccc3c(c2)OCCO3)C1` (stereo not given) gave CtBP-E1A blk 1, Six1-Eya2 blk -14, VP16 counter 3%, MBNL1 CUG block -6%, CBFb-RUNX1 inh 1% and RORgamma inh -1%.
`C[C@H]1C[C@H](C)C(=O)[C@@H]([C@H](O)CC2CC(=O)NC(=O)C2)C1` gave VP16 counter inconclusive, CBFb-RUNX1 inh 6%[21.7 µM] and RORgamma inh inconclusive.
CN1CC(CNC(=O)OCc2ccccc2)CC2c3cccc4c3c(cn4C)CC21 (stereo not given) was read as VP16 counter inconclusive and RORgamma inh 16µM*.
For CC(=O)OC1CC(OC(C)=O)[C@]2(C)C(CC(OC(C)=O)[C@]3(C)C2CC[C@@]2(C)C(c4ccoc4)C[C@H]4O[C@]432)C1(C)C (stereo not given in full) the results were VP16 counter -8%, CBFb-RUNX1 inh 8% and RORgamma inh inconclusive.
Screening CCN(CC)C(=O)c1ccc(NC(=O)Nc2ccccc2F)cc1 returned Six1-Eya2 blk -6, VP16 counter inconclusive, MBNL1 CUG block -4%, CBFb-RUNX1 inh -5% and RORgamma inh 11µM*.
For CCCCOCC1CO1 (stereo not given) the results were VP16 counter 7%, CBFb-RUNX1 inh 0%[21.7 µM] and RORgamma inh 1%.
For COC(=O)NC(=S)Nc1ccccc1NC(=S)NC(=O)OC the results were CtBP-E1A blk -16, Six1-Eya2 blk 1, VP16 counter 0%, CBFb-RUNX1 inh 2%[21.7 µM] and RORgamma inh inconclusive.
Screening Cc1cc(C)c(NC2=NCCCS2)c(C)c1 returned CtBP-E1A blk -1, Six1-Eya2 blk 3, VP16 counter -8%, MBNL1 CUG block -15%, CBFb-RUNX1 inh 0% and RORgamma inh 16%.
For CC(=O)O[C@@H]1[C@@H](O)C2OC3C=C(C)C(=O)[C@@H](O)[C@]3(CO)C1(C)C21CO1 (stereo not given in full) the results were VP16 counter 0.11µM*, CBFb-RUNX1 inh 9% and RORgamma inh 0.63µM*.
Screening CC(=O)c1cn(CCCOc2ccccc2)c2ccccc12 returned Six1-Eya2 blk 0, VP16 counter 6.3µM*, MBNL1 CUG block 4%, CBFb-RUNX1 inh -3% and RORgamma inh inconclusive.
CC(C)(C)OC(=O)N1CC[C@H]1COc1cnc[c]([Sn]([CH3])([CH3])[CH3])c1 was read as VP16 counter 5%[10 µM], CBFb-RUNX1 inh 9%[13.1 µM] and RORgamma inh inconclusive.
For C=CC(N)=O the results were VP16 counter 6%, CBFb-RUNX1 inh -4%[21.7 µM] and RORgamma inh -7%.
O=C(CCl)c1ccc(Cl)cc1Cl was read as VP16 counter inconclusive, CBFb-RUNX1 inh 25%[21.7 µM] and RORgamma inh 8.9µM*.
Screening C=CCn1c(O)c(/C=C2/C=c3ccccc3=N2)c(=O)[nH]c1=S returned CtBP-E1A blk -12, Six1-Eya2 blk -2, VP16 counter inconclusive, MBNL1 CUG block -1% and RORgamma inh 35%[1.91 µM].
For CN1[C@@H]2CC[C@H]1CC(O[C@@H](c1ccccc1)c1ccc(Cl)cc1)C2 (stereo not given in full) the results were VP16 counter 14µM*, CBFb-RUNX1 inh -9%[21.7 µM] and RORgamma inh 13µM*.
For CSc1ccccc1C(=O)C1CCCN(Cc2cccc(C)n2)C1 (stereo not given) the results were CtBP-E1A blk 8, Six1-Eya2 blk 3, VP16 counter 20µM*, MBNL1 CUG block -3%, CBFb-RUNX1 inh 3% and RORgamma inh 4.5µM*.
For COC(=O)[C@@]1(O)C[C@@H]2O[C@@]1(C)n1c3ccccc3c3c4c(c5c6ccccc6n2c5c31)C(=O)NC4 the results were VP16 counter inconclusive, CBFb-RUNX1 inh 8% and RORgamma inh -17%.

High-throughput results as filed in PubChem.
